Only some compounds are listed: those with a hit (about 8.3% of all), similar ones and a draw of the others.
Lassa entry inh – blocks Lassa virus binding to or entry into cells; Lassa virus pseudotype entry inhibition, cell reporter; Potency, µM (series often up to 37.9 µM), inactives show at the top dose activity change, negative = inhibition, most hits filed as inhibitors; actives 1.2% (n = 300,000); AID 540256; calls by dose curve; tested in HEK293 cells; note: potency is the fitted concentration of half-maximal effect; nearly all actives have a fitted effect of over 50% in size
MARV entry inh – Marburg virus entry inhibition. AID 540276. Potency, µM (top dose mostly 37.8 µM), inactives show top-dose activity change, negative = inhibition, usual class: inhibitors. actives 1.8% (n = 300,000). Marburg virus pseudotyped entry inhibition, cell reporter; calls by dose curve; tested in HEK293 cells; note: potency is the fitted concentration of half-maximal effect
HCV inh – inhibitors of hepatitis C virus infection. Huh7.5.1 HCVcc-Cre infection, luciferase reporter, 44 h. Potency, µM (top dose mostly 41.8 µM), for inactives: at the top dose activity change, negative = inhibition, hits mostly inhibitors. actives 3.4% (n = 340,000); note: potency is the fitted concentration of half-maximal effect
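Cells (1,000/well) were plated 4 h before compound, then infected with HCVcc-Cre virus (~0.5 moi). After 44 h further culture, infection was read as luciferase luminescence following a 15 min substrate incubation at room temperature.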
FBPA Giardia inh – inhibitors of Giardia lamblia fructose-1,6-bisphosphate aldolase. A8B2U2. purified Giardia FBPA. Potency, µM (top dose mostly 59.6 µM), for the others: at the highest dose activity, negative = inhibition, hits mostly inhibitors. actives 0.71% (n = 290,000). AID 2451; note: potency is the fitted concentration of half-maximal effect; nearly all actives have a fitted effect of over 55% in size
Target sequence (A8B2U2 whole entry, looked up): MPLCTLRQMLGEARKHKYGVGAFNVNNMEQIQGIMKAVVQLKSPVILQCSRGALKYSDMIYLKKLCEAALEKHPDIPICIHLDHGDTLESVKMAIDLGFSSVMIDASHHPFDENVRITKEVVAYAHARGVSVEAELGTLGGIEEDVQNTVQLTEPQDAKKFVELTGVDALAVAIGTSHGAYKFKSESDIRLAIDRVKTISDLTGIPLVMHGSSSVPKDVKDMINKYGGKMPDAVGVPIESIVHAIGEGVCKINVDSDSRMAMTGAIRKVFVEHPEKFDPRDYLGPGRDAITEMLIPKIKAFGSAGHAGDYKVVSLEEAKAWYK
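Giardia FBPA (40 nM reagent) was preincubated 10 min at RT with compound (up to 57.5 uM final), then substrate plus GAPDH/TPI/NAD/arsenate coupling system with diaphorase/resazurin was added; resorufin fluorescence (525/598 nm) was read after 20 min.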
FMDV antiviral – foot and mouth disease virus antiviral activity; FMDV antiviral cell-based qHTS; Potency, µM (doses to about 57.9 µM), inactives show top-dose activity change, negative = inhibition, most hits filed as inhibitors; actives 1.2% (n = 410,000); calls by dose curve; tested in HEK293T cells; note: read-out not given here; potency is the fitted concentration of half-maximal effect; nearly all actives have a fitted effect of over 45% in size
HCMV inh – blocks human cytomegalovirus replication. HFF cells, HCMV-luciferase reporter, 72 h; hits give low values. activity change, negative = inhibition, % at 57.5 µM. actives 4.5% (n = 410,000). AID 1259415; in the data active = activity change below about -60%; inconclusive = no clear call, values can overlap the other calls; inactive = above about -39%
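Luciferase read-out from HCMV-luciferase-infected HFFs (MOI 1 PFU/cell) 72 h post infection at 37C; compounds added after 16 h cell attachment; activity normalized between buffer-only basal and Salinomycin (10uM) inhibitor controls.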
The depositor's hits bear a star; ? = inconclusive; . = no result given; + = active, no number; [ ] = dose if it differs, or a comment. Unless noted, calls come from the whole dose curve; as a rule, active = well fitted curve in the direction sought with a large enough effect; inconclusive = small, poorly fitted or top-dose-only effect, or another doubt; inactive = no such curve, though single readings can be large; an effect the other way counts as inactive or inconclusive. % is set by controls: 0 for no effect and ±100 for the full control effect.

SMILES	Lassa entry inh	MARV entry inh	HCV inh	FBPA Giardia inh	FMDV antiviral	HCMV inh
Nc1nonc1-n1nnc(C(=O)N/N=C/c2ccc(F)cc2)c1-c1cccs1	-6%[46.1 µM]	-17%[46.1 µM]	-11%	.	2%	+
O=C(C(=O)N1CCOCC1)c1cn(CCCOc2ccccc2)c2ccccc12	-5%[46.1 µM]	?	-2%	-6%	9%	57
CCCCN(CCCC)S(=O)(=O)c1ccc(NC(=O)c2cccs2)cc1	?	18µM*	?	-2%	0%	?
CCN(CC)c1ncnc2c1ncn2[C@@H]1O[C@@H](COP(=O)(O)OP(=O)(O)C(Br)(Br)P(=O)(O)O)[C@H](O)[C@H]1O	.	.	.	1%	-2%	.
CCN1CCN(CCCNC(=O)Cn2c(-c3cccs3)cc3cc(F)ccc32)CC1	-29%[46.1 µM]	.	.	.	-7%	?
Cc1ccccc1CCNC(=O)c1ccc2c(c1)c(C)c(C)n2Cc1ccccc1	-11%[46.1 µM]	.	.	.	0%	0
COc1ccc(F)cc1C(=O)C1CCCN(Cc2cn(C)c3ccccc23)C1 (centres undefined)	?	15µM*	?	-2%	-21%	-27
Cc1ccc(Nc2nc(-c3ccc(S(=O)(=O)N4CCOCC4)cc3)cs2)cc1Cl	-5%	?	9%	2%	?	-74*
CC(=O)Nc1cccc(C(=O)/C=C/c2ccc(N(C)C)cc2)c1	-10%	4%	7%	-13%	26%	30
CCC(=O)N1CCN(c2ccc(NC(=O)c3ccc([N+](=O)[O-])o3)cc2Cl)CC1	?	?	?	-28%	?	-96*
COc1ccc(C(=O)CN2C(=O)N(c3cc(C)cc(C)c3)S(=O)(=O)c3ccccc32)cc1	-14%[46.1 µM]	.	.	.	-5%	-6
COc1ccc(Br)cc1CNC(=O)CCCn1c(=O)c2cccn2c2ccccc21	-8%[46.1 µM]	.	.	.	-6%	-30
CCN(CC)CCOC(c1ccccc1)c1ccc(C)cc1 (centres undefined)	?	8.9µM*	?	-8%	-24%	-20
CCOC(=O)c1cnc(SCc2nc(N)nc(Nc3ccccc3OC)n2)nc1N	.	2%	.	-19%	.	56
CC(C)N(C)C1CCN(S(=O)(=O)c2ccc3[nH]c(=O)ccc3c2)CC1	5%[46.1 µM]	.	.	.	-15%	24
O=c1c2ccccc2[nH]c2ccc(O)cc12	-12%	15%[46.1 µM]	-1%	-6%	-8%	12
O=C(NCCCCN1CCOCC1)c1cc2ccccc2o1	.	.	.	-9%	0%	.
O=C(Nc1cccc(F)c1)N1CC2(CCN(C(=O)c3ccco3)CC2)C1	.	.	.	8%	8%	.
O=C(Nc1ccc(Oc2ccc3nc(NC(=O)c4ccco4)[nH]c3c2)cc1)Nc1cc(C(F)(F)F)ccc1F	7.9µM*	.	.	.	.	.
Cc1ccnc(NC(=O)c2ccc(OCC3CCCO3)cc2)c1 (centres undefined)	6.3µM*	3.5µM*	-1%	.	16µM*	4
COC(=O)C1(C(=O)OC)Cc2conc2[C@H]1c1ccccc1	.	-10%[14.2 µM]	.	2%	.	.
Cc1cc(C)nc(-c2cccc3c2OC(CNC(=O)c2ccc(Cn4nc(C)cc4C)cc2)C3)n1 (centres undefined)	.	.	.	.	-9%	.
COc1ccc(/C=C/C(=O)O)cc1S(=O)(=O)NCc1ccco1	0%[46.1 µM]	4%[46.1 µM]	8%	1%	0%	11
CCn1c(N2CCN(S(=O)(=O)c3ccc(OC)cc3)CC2)nc2ccccc21	8.9µM*	?	10µM*	10%	?	-39
CCC/C(=N\NC(=O)CCC(=O)NCc1ccccc1)c1ccccc1	4µM*	?	-29%	5%	-12%	0
Cc1ccc(-c2[nH]nc(N)c2N=Nc2ccccc2C)cc1	?	8.2µM*	?	-5%	3%	-65*

Bioassay records as filed in PubChem.
